In PubChem BioAssay (NCI) one finds growth data, which are given here for eight compounds.

The panel holds about 83,000 compounds, 20% with a hit somewhere; the sample as a whole holds those more often.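 Treatment: one concentration, 48 hours, 96-well format. Scoring: percent growth, with anything below 10 considered active.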 Unmarked numbers belong to inactive results. Active and inactive are the calls of the source.

Experiment in all cases: NCI-60 one-dose screen, 48 h (100 = growth as untreated, 0 = no growth, -100 = all killed)
What all share (details): 10 µM unless noted

The subject of assay [1] is NCI-H23 lung.
For assay [2], the system named is NCI-H226 lung.
The subject of assay [3] is NCI-H322M lung.
In assay [4] the test system is HOP-62 NSCLC.
Assay [5] has as its system NCI-H460 lung.
Assay [6] has as its system NCI-H522 lung.
Assay [7] concerns A549/ATCC NSCLC.
In assay [8] the test system is 786-0 renal.
For assay [9], the system named is COLO 205 colon.
The subject of assay [10] is DU-145 prostate.
Assay [11] relates to K-562 leukemia.
The subject of assay [12] is MALME-3M melanoma.
The subject of assay [13] is MDA-MB-231 breast.
For assay [14], the system named is RXF 393 renal.
In assay [15] the test system is SF-268 CNS.
For assay [16], the system named is SF-295 CNS.
In assay [17] the test system is SF-539 CNS.
Assay [18] has as its system UACC-257 melanoma.
For assay [19], the system named is M14 melanoma.

Consider `CCCCCCCC/C=C/CCCCCCCC1=NC(C)(C)CN1c1ccccc1`, for which the growth in assay [1] was 89.1%; in [2] it was 99%; in [3] it was 116%; in [4] it was 100%; in [5], 103%; in [6], 65.1%. For the same compound, the growth in assay [7] was 91.6%; in [8] it was 81.8%; in [9] it was 97.8%; in assay [10], 97.2%; in [11], 65.9%; in assay [12] it was 115%. Also, the growth in assay [13] was 103%; in [14], 85%; in assay [15] it was 91.9%; in [16] it was -5.3% (active); in assay [17], 96.9%; in assay [18], 90.2%. Moreover, the growth in assay [19] is 99.7%.

In the case of `CCCCc1nc(Cl)c(C2CC(c3ccc(S(N)(=O)=O)cc3)=NN2c2ccc(C#N)cc2)[nH]1` (configuration not stated), the growth in assay [1] was 98.5%; in [2], 79.6%; in assay [3] it was 81.3%; in [4] it was 90.5%; in [5] it was 95.5%; in [6], 68%. Also, the growth in [7] was 94.6%; in [8], 84.6%; in assay [9] it was 87.8%; in [10], 104%; in assay [11], 69.5%; in [12], 105%. Besides, the growth in assay [13] was 88%; in assay [14] it was 81.1%; in assay [15], 91.9%; in assay [16], 97.9%; in assay [17], 99.9%; in assay [18], 86.2%. Further, the growth in assay [19] is 88.1%.

`COc1cc(Nc2ncccc2/C=C/C(=O)c2cc(OC)c(OC)c(OC)c2)cc(OC)c1OC`: the growth is 81.7% in assay [1]; 82.9% in assay [2]; 102% in [3]; 92.7% in assay [4]; 79.7% in assay [5]; 87.8% in assay [6]. For the same compound, the growth in [7] is 68.8%; in assay [8] it was 91.7%; in assay [9] it was 75.2%; in assay [10], 80.6%; in [11] it was 45.5%; in assay [12] it was 103%. Further, the growth in assay [13] is 93.3%; in [14] it was 86%; in [15], 83.3%; in assay [16], 84.2%; in assay [17] it was 78.9%; in assay [18], 67%. The growth in assay [19] is 86.7%.

On to `CN1C(=O)NC(Cc2c[nH]c3c(Cl)cccc23)C1=O` (configuration not stated), for which the growth in assay [1] was 102%; in [2], 93.8%; in assay [3], 120%; in assay [4], 107%; in [5], 112%; in [6], 96.4%. Moreover, the growth in assay [7] was 102%; in assay [8] it was 109%; in [9], 105%; in [10] it was 123%; in assay [11], 101%; in assay [12], 141%. Besides, the growth in assay [13] was 117%; in [14] it was 92.1%; in [15], 110%; in [16], 109%; in [17] it was 98.4%; in assay [18], 116%. Also, the growth in assay [19] was 108%.

`COc1cc(/C=N/NC(=O)Cn2c(-c3ccc(C)o3)nc3ccccc32)ccc1OCc1ccccc1`: the growth in assay [1] was 91.1%; in assay [2], 84.4%; in assay [3], 85.7%; in [4] it was 89.8%; in assay [5] it was 91.5%; in [6], 73.6%. The growth in assay [7] was 72.9%; in assay [8], 99%; in assay [9] it was 102%; in assay [10], 105%; in assay [11] it was 65.5%; in [12], 115%. Also, the growth was 78.7% in [13]; 85.6% in [14]; 76.1% in assay [15]; 91.7% in assay [16]; 103% in [17]; 89.5% in assay [18]. For the same compound, the growth in [19] was 85.2%.

As to `CCN(CC)CCNC(=O)n1cc(-c2ccncc2)c(-c2cc(Cl)cc(OC)c2)n1`, the growth was 80.1% in [1]; 38.7% in assay [2]; 114% in [3]; 35.9% in assay [4]; 97.9% in [5]; 92.3% in assay [6]. Moreover, the growth is 49.5% in assay [7]; 71.5% in assay [8]; 46.2% in [9]; 81.3% in [10]; 66.7% in [11]; 111% in assay [12]. For the same compound, the growth in [13] was 82.8%; in assay [14], 61.8%; in assay [15], 73.9%; in assay [16], 80.3%; in assay [17] it was 44%; in assay [18], 89.4%. Moreover, in [19], the growth is 108%.

Consider `CC1(C)OC2OC3C(CN)OC(c4ccccc4)OC3C2O1` (configuration not stated), for which the growth in assay [1] is 99.5%; in assay [2] it was 107%; in assay [3], 125%; in assay [4], 93.9%; in [5], 124%; in assay [6] it was 99%. Moreover, the growth in [7] is 107%; in assay [8], 104%; in [9], 103%; in [10] it was 108%; in assay [11], 104%; in assay [12], 120%. For the same compound, the growth in [13] was 101%; in assay [14] it was 122%; in assay [15], 93.2%; in [16], 123%; in assay [17], 106%; in assay [18] it was 105%. In [19], the growth was 120%.

For `CCn1c(Cc2ccccc2Nc2c(Cl)cccc2Cl)nnc1SCC(=O)Nc1ccccc1C(F)(F)F`, the growth was 89.7% in [1]; 82.3% in assay [2]; 79.4% in assay [3]; 98.1% in assay [4]; 95.8% in assay [5]; 55.5% in assay [6]. The growth in assay [7] is 76.8%; in assay [8], 92%; in assay [9] it was 99.1%; in [10] it was 103%; in [11], 72.5%; in assay [12] it was 100%. Further, the growth is 84.8% in assay [13]; 94.6% in assay [14]; 100% in [15]; 90.6% in [16]; 106% in assay [17]; 101% in assay [18]. In assay [19], the growth was 92.2%.
